# According to the supplement of paper PMC10849652:
# Of roughly 7,900 targets only a part is listed; those with a hit were picked by preference. About 0.6% of all pairs of compound and target were hits.
# Compound: COc1cc(C(=O)O)ccc1NC(=O)[C@@H]1N[C@@H](CC(C)(C)C)[C@](C#N)(c2ccc(Cl)cc2F)[C@H]1c1cccc(Cl)c1F [idasanutlin]
# Experiment: log2 fold change, soluble protein after heating vs DMSO (PISA); higher = thermal stabilisation; K562 cells, 10 uM, 30 min; active = over 0.2 and 3.5 SD of the protein, either way, in both replicates (recomputed)
# Procedure, shortened: (§1)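 K562 cells at 2×10^6 cells/mL were treated for 30 min with 10 μM compound, and aliquots were heated for 3 min over 48°C-58°C before pooling. Extraction used PBS with 0.5% NP-40 at 4°C, and soluble protein was the supernatant after 21,000xg for 90 min, measured by TMTpro 16plex LC-MS/MS with channel sums equalised. Thermal stability values, relative to control samples and from duplicates, are log2 fold changes.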
# Sequence of UniProt O00244 (O00244 whole entry, looked up): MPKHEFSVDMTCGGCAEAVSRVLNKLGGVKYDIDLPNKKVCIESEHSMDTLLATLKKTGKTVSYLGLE
# Sequence of UniProt O00468 (O00468 whole entry, looked up): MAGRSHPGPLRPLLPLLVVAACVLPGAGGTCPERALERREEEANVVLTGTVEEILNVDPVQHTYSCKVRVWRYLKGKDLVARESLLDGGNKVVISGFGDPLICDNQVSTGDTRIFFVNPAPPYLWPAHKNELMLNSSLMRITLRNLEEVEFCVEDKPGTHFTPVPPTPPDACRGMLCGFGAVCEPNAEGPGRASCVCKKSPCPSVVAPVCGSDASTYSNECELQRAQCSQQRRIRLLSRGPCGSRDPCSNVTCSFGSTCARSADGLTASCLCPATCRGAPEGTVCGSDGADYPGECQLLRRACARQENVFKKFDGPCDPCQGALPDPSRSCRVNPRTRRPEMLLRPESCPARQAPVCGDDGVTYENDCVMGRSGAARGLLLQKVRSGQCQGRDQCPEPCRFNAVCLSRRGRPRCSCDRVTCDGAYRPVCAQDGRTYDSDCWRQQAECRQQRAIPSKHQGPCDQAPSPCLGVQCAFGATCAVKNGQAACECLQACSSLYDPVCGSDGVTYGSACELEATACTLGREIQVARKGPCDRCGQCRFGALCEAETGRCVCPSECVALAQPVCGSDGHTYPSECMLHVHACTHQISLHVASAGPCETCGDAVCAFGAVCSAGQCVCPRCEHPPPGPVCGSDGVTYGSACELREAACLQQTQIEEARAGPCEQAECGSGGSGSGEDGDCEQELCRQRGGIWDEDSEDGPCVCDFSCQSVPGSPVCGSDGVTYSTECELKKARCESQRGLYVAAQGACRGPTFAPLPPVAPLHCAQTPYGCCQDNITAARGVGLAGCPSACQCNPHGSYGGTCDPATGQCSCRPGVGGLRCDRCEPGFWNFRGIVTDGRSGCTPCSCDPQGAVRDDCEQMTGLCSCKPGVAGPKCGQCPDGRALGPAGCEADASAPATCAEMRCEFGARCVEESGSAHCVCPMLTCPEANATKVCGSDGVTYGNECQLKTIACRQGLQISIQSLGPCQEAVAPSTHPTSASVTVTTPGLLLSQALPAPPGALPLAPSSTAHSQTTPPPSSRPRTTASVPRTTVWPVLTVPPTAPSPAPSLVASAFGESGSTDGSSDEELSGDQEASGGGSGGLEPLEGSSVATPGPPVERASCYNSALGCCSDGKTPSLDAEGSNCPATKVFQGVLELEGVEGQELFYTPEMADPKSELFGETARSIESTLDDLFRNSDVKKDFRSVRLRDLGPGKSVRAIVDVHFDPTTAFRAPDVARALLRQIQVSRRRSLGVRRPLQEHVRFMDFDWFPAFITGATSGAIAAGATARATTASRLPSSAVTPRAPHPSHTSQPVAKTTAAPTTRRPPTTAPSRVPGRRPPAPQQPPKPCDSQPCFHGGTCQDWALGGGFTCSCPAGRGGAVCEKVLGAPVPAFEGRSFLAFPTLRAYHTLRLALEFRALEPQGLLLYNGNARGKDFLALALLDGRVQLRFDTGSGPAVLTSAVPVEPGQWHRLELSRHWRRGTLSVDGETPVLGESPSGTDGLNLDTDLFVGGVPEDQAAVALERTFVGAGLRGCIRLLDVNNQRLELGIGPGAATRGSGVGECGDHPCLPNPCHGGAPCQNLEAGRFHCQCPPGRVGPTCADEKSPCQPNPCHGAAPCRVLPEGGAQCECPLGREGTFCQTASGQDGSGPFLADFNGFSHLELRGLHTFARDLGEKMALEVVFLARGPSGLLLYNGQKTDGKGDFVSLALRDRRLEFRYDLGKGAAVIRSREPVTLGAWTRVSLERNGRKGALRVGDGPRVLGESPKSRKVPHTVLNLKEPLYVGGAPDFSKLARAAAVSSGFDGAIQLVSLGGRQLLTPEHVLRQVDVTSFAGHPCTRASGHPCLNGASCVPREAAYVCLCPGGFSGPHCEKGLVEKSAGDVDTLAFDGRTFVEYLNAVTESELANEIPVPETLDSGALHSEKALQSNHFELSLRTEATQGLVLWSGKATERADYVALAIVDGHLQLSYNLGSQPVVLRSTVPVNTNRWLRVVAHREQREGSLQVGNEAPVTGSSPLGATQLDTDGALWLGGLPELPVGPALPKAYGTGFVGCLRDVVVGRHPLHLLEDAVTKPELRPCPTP
# Sequence of UniProt Q15059 (Q15059 whole entry, looked up): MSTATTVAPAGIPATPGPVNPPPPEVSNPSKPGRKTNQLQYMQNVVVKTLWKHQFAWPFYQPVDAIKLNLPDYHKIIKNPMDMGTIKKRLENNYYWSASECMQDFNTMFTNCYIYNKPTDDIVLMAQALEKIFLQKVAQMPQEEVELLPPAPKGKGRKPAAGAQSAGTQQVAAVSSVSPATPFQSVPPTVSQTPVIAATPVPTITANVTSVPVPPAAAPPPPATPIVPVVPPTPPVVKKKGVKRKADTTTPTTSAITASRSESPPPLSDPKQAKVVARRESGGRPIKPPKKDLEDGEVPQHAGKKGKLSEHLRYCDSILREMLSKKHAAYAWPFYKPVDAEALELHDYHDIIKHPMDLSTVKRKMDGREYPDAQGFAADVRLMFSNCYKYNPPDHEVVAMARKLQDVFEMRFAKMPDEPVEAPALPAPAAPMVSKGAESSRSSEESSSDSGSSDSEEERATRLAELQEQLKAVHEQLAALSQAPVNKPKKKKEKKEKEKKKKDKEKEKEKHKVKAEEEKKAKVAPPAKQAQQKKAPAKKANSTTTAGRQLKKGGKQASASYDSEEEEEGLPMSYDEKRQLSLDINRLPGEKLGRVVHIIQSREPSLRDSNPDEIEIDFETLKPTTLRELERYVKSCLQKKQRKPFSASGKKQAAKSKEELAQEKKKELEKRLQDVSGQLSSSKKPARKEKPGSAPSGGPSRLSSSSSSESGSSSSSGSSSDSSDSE
# Sequence of UniProt Q9UI12 (Q9UI12 whole entry, looked up): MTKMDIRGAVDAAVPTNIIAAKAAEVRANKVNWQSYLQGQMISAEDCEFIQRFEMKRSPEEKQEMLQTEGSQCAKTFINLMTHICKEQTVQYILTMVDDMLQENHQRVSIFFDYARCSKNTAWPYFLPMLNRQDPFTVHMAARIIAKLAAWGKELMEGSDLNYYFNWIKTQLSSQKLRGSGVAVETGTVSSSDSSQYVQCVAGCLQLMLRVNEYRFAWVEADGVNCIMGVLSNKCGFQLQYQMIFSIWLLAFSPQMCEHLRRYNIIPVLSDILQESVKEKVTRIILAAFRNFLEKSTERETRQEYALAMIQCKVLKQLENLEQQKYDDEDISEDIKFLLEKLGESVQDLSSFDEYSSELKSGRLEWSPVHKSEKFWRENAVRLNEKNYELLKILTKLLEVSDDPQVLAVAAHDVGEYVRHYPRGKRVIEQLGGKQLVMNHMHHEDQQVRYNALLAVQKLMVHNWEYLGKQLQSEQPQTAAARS
# Sequence of UniProt Q8IUR7 (Q8IUR7 whole entry, looked up): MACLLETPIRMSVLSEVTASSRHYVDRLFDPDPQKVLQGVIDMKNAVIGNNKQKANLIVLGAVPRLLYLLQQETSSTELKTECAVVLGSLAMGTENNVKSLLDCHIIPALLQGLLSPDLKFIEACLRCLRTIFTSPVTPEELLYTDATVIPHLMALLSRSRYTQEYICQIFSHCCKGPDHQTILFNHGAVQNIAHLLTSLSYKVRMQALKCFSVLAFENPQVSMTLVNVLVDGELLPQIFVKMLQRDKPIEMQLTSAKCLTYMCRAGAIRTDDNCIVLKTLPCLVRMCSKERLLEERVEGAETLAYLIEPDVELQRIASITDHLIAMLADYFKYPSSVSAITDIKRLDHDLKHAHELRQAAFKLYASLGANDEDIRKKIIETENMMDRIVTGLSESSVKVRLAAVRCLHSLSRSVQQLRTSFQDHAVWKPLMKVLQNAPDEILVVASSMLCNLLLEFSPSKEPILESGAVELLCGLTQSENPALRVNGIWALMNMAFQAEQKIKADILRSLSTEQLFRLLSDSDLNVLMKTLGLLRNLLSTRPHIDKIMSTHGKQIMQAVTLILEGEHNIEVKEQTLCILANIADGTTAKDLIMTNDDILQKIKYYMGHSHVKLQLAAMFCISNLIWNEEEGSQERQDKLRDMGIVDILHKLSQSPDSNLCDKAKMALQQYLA
# Sequence of UniProt Q5JTZ9 (Q5JTZ9 whole entry, looked up): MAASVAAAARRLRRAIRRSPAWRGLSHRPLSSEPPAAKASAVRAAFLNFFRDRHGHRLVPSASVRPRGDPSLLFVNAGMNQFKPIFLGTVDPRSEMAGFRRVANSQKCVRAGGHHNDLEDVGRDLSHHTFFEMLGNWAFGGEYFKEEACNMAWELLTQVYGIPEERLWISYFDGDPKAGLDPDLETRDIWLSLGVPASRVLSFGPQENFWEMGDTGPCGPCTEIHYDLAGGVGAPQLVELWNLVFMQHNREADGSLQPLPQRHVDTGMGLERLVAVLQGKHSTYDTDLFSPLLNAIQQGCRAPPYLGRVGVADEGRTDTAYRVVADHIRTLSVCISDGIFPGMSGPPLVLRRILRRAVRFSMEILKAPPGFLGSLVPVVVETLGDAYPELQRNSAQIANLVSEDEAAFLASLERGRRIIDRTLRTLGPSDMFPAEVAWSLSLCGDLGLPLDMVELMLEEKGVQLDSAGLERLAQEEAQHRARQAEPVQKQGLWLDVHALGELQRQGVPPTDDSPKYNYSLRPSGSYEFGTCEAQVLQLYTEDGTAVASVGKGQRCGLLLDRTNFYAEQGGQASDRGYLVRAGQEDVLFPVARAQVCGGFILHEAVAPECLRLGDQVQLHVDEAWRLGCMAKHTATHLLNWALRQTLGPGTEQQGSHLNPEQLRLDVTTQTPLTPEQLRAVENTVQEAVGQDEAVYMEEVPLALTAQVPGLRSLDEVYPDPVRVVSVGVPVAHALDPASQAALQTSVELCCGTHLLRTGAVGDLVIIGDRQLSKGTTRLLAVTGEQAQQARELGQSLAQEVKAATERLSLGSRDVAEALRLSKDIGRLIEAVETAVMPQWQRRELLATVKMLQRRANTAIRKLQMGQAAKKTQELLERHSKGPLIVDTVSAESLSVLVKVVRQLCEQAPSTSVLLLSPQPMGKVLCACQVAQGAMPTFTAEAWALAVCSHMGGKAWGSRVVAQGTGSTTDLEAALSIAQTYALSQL
row,Target,log2 fold change
1,BLVRB (UniProt P30043),-0.045 (inactive)
2,ARL3 (UniProt P36405),-0.062 (inactive)
3,AGRN (UniProt O00468),-0.005 (inactive)
4,AARS2 (UniProt Q5JTZ9),-0.107 (inactive)
5,AP2A2 isoform 2 (UniProt O94973),0.022 (inactive)
6,ATOX1 (UniProt O00244),-0.096 (inactive)
7,ATP6V0A1 isoform 3 (UniProt Q93050),0.112 (inactive)
8,ALG3 (UniProt Q92685),-0.212 (inactive)
9,APOH (UniProt P02749),1.05 (active)
10,ATP12A isoform 2 (UniProt P54707),0.016 (inactive)
11,AGPS (UniProt O00116),-0.037 (inactive)
12,ATP1A1 (UniProt P05023),0.004 (inactive)
13,BZW2 (UniProt Q9Y6E2),-0.126 (inactive)
14,ACIN1 (UniProt Q9UKV3),0.099 (inactive)
15,BMP2K (UniProt Q9NSY1),-0.092 (inactive)
16,AIFM2 (UniProt Q9BRQ8),-0.017 (inactive)
17,ATP1B3 (UniProt P54709),0.014 (inactive)
18,BECN1 (UniProt Q14457),-0.159 (inactive)

row,Target,log2 fold change
1,ATP6V1H (UniProt Q9UI12),-0.067 (inactive)
2,ATAD3B (UniProt Q5T9A4),0.081 (inactive)
3,ADRM1 (UniProt Q16186),-0.073 (inactive)
4,BRD3 (UniProt Q15059),-0.012 (inactive)
5,ASNS (UniProt P08243),-0.021 (inactive)
6,AGPAT3 isoform 3 (UniProt Q9NRZ7),-0.149 (inactive)
7,BUB1B isoform 3 (UniProt O60566),-0.014 (inactive)
8,ARMC8 (UniProt Q8IUR7),-0.016 (inactive)
9,BCAP29 isoform 2 (UniProt Q9UHQ4),0.027 (inactive)
10,ATG4B isoform 2 (UniProt Q9Y4P1),-0.045 (inactive)
11,BST2 (UniProt Q10589),-0.044 (inactive)
12,AKAP8 (UniProt O43823),0.052 (inactive)
13,BZW1 isoform 3 (UniProt Q7L1Q6),-0.152 (inactive)
14,ANKRD29 (UniProt Q8N6D5),-0.077 (inactive)
15,AGPAT5 (UniProt Q9NUQ2),-0.044 (inactive)
16,ASH2L (UniProt Q9UBL3),0.021 (inactive)
17,AGPAT1 (UniProt Q99943),-0.059 (inactive)

# Compound: COc1cc(Nc2ncc3c(n2)-c2ccc(Cl)cc2C(c2c(F)cccc2OC)=NC3)ccc1C(=O)O [alisertib]
# Experiment: as above
# Procedure, shortened: as §1
row,Target,log2 fold change
1,BLVRB (UniProt P30043),-0.07 (inactive)
2,ARL3 (UniProt P36405),-0.076 (inactive)
3,AGRN (UniProt O00468),-0.043 (inactive)
4,AARS2 (UniProt Q5JTZ9),0.016 (inactive)
5,AP2A2 isoform 2 (UniProt O94973),-0.095 (inactive)
6,ATOX1 (UniProt O00244),-0.062 (inactive)
7,ATP6V0A1 isoform 3 (UniProt Q93050),0.027 (inactive)
8,ALG3 (UniProt Q92685),-0.001 (inactive)
9,APOH (UniProt P02749),0.151 (inactive)
10,ATP12A isoform 2 (UniProt P54707),-0.008 (inactive)
11,AGPS (UniProt O00116),-0.03 (inactive)
12,ATP1A1 (UniProt P05023),-0.092 (inactive)
13,BZW2 (UniProt Q9Y6E2),-0.056 (inactive)
14,ACIN1 (UniProt Q9UKV3),-0.082 (inactive)
15,BMP2K (UniProt Q9NSY1),0 (inactive)
16,AIFM2 (UniProt Q9BRQ8),-0.078 (inactive)
17,ATP1B3 (UniProt P54709),-0.032 (inactive)
18,BECN1 (UniProt Q14457),-0.081 (inactive)

row,Target,log2 fold change
1,ATP6V1H (UniProt Q9UI12),-0.1 (inactive)
2,ATAD3B (UniProt Q5T9A4),0.193 (inactive)
3,ADRM1 (UniProt Q16186),-0.031 (inactive)
4,BRD3 (UniProt Q15059),-0.035 (inactive)
5,ASNS (UniProt P08243),-0.027 (inactive)
6,AGPAT3 isoform 3 (UniProt Q9NRZ7),0.012 (inactive)
7,BUB1B isoform 3 (UniProt O60566),0.005 (inactive)
8,ARMC8 (UniProt Q8IUR7),-0.08 (inactive)
9,BCAP29 isoform 2 (UniProt Q9UHQ4),-0.023 (inactive)
10,ATG4B isoform 2 (UniProt Q9Y4P1),-0.009 (inactive)
11,BST2 (UniProt Q10589),-0.059 (inactive)
12,AKAP8 (UniProt O43823),-0.046 (inactive)
13,BZW1 isoform 3 (UniProt Q7L1Q6),-0.078 (inactive)
14,ANKRD29 (UniProt Q8N6D5),-0.044 (inactive)
15,AGPAT5 (UniProt Q9NUQ2),0.113 (inactive)
16,ASH2L (UniProt Q9UBL3),-0.034 (inactive)
17,AGPAT1 (UniProt Q99943),-0.081 (inactive)
